# Bioassay records: PubChem, National Center for Advancing Translational Sciences (NCATS)
# Tb PFK inh-1 = T. brucei PFK enzyme inhibition. T. brucei PFK, ADP-Glo luminescence. O15648. actives 0.17% (n = 330,000). Potency, µM (series often up to 57.5 µM), for the others: top-dose activity, negative = inhibition, usual class: inhibitors;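 note: 0% = uninhibited 1x PFK enzyme wells and -100% = no-enzyme wells; nearly all actives have a fitted effect of over 60% in size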
#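 ADP-Glo luminescence quantified ADP after 45 min at room temperature, with 1.25 nM T. brucei PFK, 0.1 mM ATP and 0.5 mM fructose-6-phosphate in pH 8.0 TEA buffer. qHTS titrations up to 57 µM; curves classified by quality.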
# GLS inh = inhibitors of human glutaminase (GLS); Potency, µM (series often up to 45.5 µM), without a hit: at the highest dose activity change, negative = inhibition, most hits filed as inhibitors; GLS enzymatic activity, qHTS titration; actives 0.21% (n = 410,000); note: % is set by controls: 0 for no effect and ±100 for the full control effect
#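 hKGA in 45 mM KH2PO4 pH 8.2, 0.02% Tween-20 with pin-transferred compounds; 1 mM L-glutamine (stock) plus glutamate oxidase/HRP/Amplex Red coupling added. Fluorescence read initially and after 30 min at RT.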
# PGK inhibitor = inhibitors of T. brucei phosphoglycerate kinase; PGK/GAPDH coupled, Kinase-Glo luminescence, 60 min; P07378; actives 0.043% (n = 380,000); Potency, µM (series often up to 57.5 µM), inactives show at the top dose activity change, negative = inhibition, usual class: inhibitors; note: % is set by controls: 0 for no effect and ±100 for the full control effect; nearly all actives have a fitted effect of over 60% in size
#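 Recombinant glycosomal PGK reaction used 1,3-bisphosphoglycerate generated in-well by GAPDH (100nM final) in 100mM TEA pH 7.6, 5mM MgCl2, 0.01% Tween-20. After 60 minutes at room temperature, ATP was read by Kinase-Glo Plus luminescence end-point.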
# B2AR arrestin = recruits beta-arrestin to the human beta2-adrenergic receptor. P07550. beta-arrestin recruitment to beta2AR, cell-based reporter. Potency, µM (series often up to 46.1 µM), for inactives: at the top dose activation, hits mostly activators. actives 0.02% (n = 330,000);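 note: 0% = DMSO controls and full agonism = EC100 isoproterenol or metaproterenol; nearly all actives have a fitted effect of over 65% in size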
# Target sequence (P07550 whole entry, looked up): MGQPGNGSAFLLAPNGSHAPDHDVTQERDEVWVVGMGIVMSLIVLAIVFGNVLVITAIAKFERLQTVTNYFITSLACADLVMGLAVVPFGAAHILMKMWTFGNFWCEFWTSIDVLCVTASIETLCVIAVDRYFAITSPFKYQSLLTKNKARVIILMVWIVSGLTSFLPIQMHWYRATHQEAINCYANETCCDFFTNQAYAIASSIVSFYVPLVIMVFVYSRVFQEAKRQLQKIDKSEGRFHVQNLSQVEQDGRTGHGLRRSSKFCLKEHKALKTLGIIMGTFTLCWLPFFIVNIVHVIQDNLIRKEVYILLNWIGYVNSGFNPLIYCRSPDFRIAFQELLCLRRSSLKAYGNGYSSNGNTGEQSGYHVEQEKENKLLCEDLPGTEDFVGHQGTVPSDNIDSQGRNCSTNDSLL
# BCR signal inh = chronic active BCR signaling inhibition. ABC-DLBCL IkBa-CBG/CBR reporter, luminescence ratio, 4 h. Potency, µM (highest dose often 46.1 µM), for inactives: top-dose activity change, negative = inhibition, actives largely listed as inhibitors. actives 0.05% (n = 340,000). AID 493014; active = well fitted inhibition curve with a large enough effect in the signal ratio, with a control signal flat, not every such curve was filed as active; inconclusive = small, poorly fitted or top-dose-only effect, or effect the other way, or a change in a side signal; the % refers to the signal ratio;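 note: plate controls were basal doxycycline-induced cells for no effect and cells given 10 µM MG132 for full effect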
#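 TMD8 human ABC-DLBCL cells with doxycycline-inducible IκBα–green luciferase fusion and unfused red luciferase, in 0.5% FBS medium; compounds up to 46 uM, 4 h at 37C. Green/red luminescence ratio, filter-overlap corrected, fitted to concentration-response curves.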
# Pin1 inhibitor = blocks the human prolyl isomerase Pin1. Q13526. Pin1 FP peptide displacement, HiFluor488, 10 min. Potency, µM (titrated, usually from 115 µM), for inactives: top-dose activity, negative = inhibition, hits mostly inhibitors. actives 0.009% (n = 390,000). AID 504891; active = well fitted inhibition curve with a large enough effect in the polarisation, with a control signal flat, not every such curve was filed as active; inconclusive = small, poorly fitted or top-dose-only effect, or effect the other way, or a change in a side signal; inactive = no such curve, though single readings can be large or run the other way; the % refers to the polarisation; note: % is set by controls: 0 for no effect and ±100 for the full control effect
# Target sequence (Q13526 whole entry, looked up): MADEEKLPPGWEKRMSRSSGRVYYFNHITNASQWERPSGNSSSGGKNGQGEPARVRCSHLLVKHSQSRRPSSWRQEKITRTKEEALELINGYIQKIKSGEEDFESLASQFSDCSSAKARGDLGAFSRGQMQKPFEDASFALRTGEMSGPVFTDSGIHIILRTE
# TbPFK ATP = orthogonal confirmation of T. brucei phosphofructokinase inhibitors. Tb PFK enzyme, ATP depletion, Kinase-Glo Plus luminescence. actives 47% (n = 1,100). shares compounds with Tb PFK inh-1. Potency, µM (doses to about 57.5 µM), inactives show at the highest dose inhibition; calls by dose curve; note: nearly all actives have a fitted effect of over 60% in size
# Tb PFK inh-2 = validation of T. brucei phosphofructokinase inhibitors. Potency, µM (titrated, usually from 57.5 µM), without a hit: at the top dose activity change, negative = inhibition, most hits filed as inhibitors. shares compounds with Tb PFK inh-1. actives 41% (n = 1,100). purified T. brucei PFK, ADP-Glo luminescence, 45 min;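 note: plate controls were full PFK enzyme control for no effect and no enzyme control for full effect; nearly all actives have a fitted effect of over 60% in size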
# * marks the source's active call; other numbers are inactive results; i = inactive; u = inconclusive; x = no result shown; [ ] = another dose, or the depositor's remark. Only some compounds are listed: those with a hit (about 0.42% of all), similar ones and a draw of the others. Unless noted, calls come from the whole dose curve; as a rule, active = well fitted curve in the direction sought with a large enough effect; inconclusive = small, poorly fitted or top-dose-only effect, or another doubt; inactive = no such curve, though single readings can be large; an effect the other way counts as inactive or inconclusive. Potency is the fitted concentration of half-maximal effect.
SMILES,Tb PFK inh-1,GLS inh,PGK inhibitor,B2AR arrestin,BCR signal inh,Pin1 inhibitor,TbPFK ATP,Tb PFK inh-2
NC(N)=NS(=O)(=O)c1ccc(NC(=S)NC(=O)Cc2ccc(Cl)cc2)cc1,u,3%,-3%,0%,-3%,0%,27µM*,30µM*
COc1cc(OC)c(OC)cc1CCC(C)NCCC(c1ccccc1)c1ccccc1 (configuration not stated),-6%,2%,-1%,-1%,u,4%,x,x
NC(=O)C(c1ccccc1)(c1ccccc1)[C@@H]1CCN(CCc2ccc3c(c2)CCO3)C1,x,27%,x,x,x,x,x,x
CNc1cc(Cl)c2nonc2c1[N+](=O)[O-],-28%,0%,1%,0%,u,-18%,x,x
NNC(=O)c1ccc(Cl)cc1,-4%,18%,-10%,-1%,u,0%,x,x
COC(=O)Oc1nsnc1N1CCOCC1,27µM*,-22%,-10%,0%,-1%,u,u,u
O=C(O)c1cccc2c1C(=O)c1cc(Br)ccc1S2(=O)=O,u,7%,0%,0%,-2%,1%,-29%,u
O=C(N/N=C/C=C/c1ccc([N+](=O)[O-])cc1)C1COc2ccccc2O1 (configuration not stated),12µM*,7%,9%,-1%,0%,-8%,13µM*,24µM*
O=C(CC1SC(=O)N(c2ccccc2)C1=O)Nc1ccc(Br)cc1 (configuration not stated),19µM*,u,2%,4%,u,-4%,u,u
O=C(NCC1CCN(Cc2cccc(Cl)c2)CC1)Nc1ccc(Cl)cc1,u,-10%,-4%,0%,u,-3%,u,u
O=C(OCc1cccc(C(F)(F)F)c1)c1ccc[nH]c1=O,6µM*,-6%,-8%,0%,1%,-6%,3µM*,5.4µM*
Cc1ccc(NC(=S)Nc2ccc(Cl)c(Cl)c2)c(OC(F)F)c1,5.4µM*,16%,i,0%,25%,3%,u,u
CC1OC(OC2C(O)CC(OC3C(O)CC(OC4CCC5(C)C(CCC6C5CCC5(C)C(C7=CC(=O)OC7)CCC65O)C4)OC3C)OC2C)CC(O)C1O (configuration not stated),x,-3%,x,x,x,x,x,x
O=C(NCc1ccc(C(=O)N2CCC3(CC2)OCCO3)cc1)c1cccc(Br)c1,0%,5%,8%,0%,-1%,-8%,x,x
O=C(COc1ccc(Cl)cc1)Nc1cccc(S(=O)(=O)NC2=NCCCCC2)c1,3µM*,1%,1%,0%,-23%,-5%,2.7µM*,6µM*
O=C(/C=C/c1ccc(OCCCF)cc1)NCc1cccc(Cl)c1,u,9%,0%,0%,-1%,-1%,u,u
CN(C)c1c([N+](=O)[O-])cc(N2C(=O)C=CC2=O)cc1[N+](=O)[O-],x,u,0%,x,x,u,x,x
Nn1c(SCC(=O)Nc2cccnc2Cl)nnc1-c1ccccc1,u,-24%,-1%,-1%,0%,-2%,9.5µM*,11µM*
O=C(NC(O)C(Cl)(Cl)Cl)NC(O)C(Cl)(Cl)Cl (configuration not stated),x,5%,x,x,x,x,x,x
O=C1CC(c2ccco2)Cc2nc(Nc3nc(-c4ccccc4)c4ccccc4n3)ncc21 (configuration not stated),2%,5%,i,0%,u,17%,x,x
O=C(CSc1ccsc1[N+](=O)[O-])Nc1cc(F)ccc1F,u,u,u,0%,u,u,6.7µM*,u
CCOC(=O)COc1ccc2c(c1)c(C(C)=O)c(C)n2Cc1ccccc1,-5%,-24%,-9%,0%,6%,-2%,x,x
Cc1ccn(-c2cc(O)c(-n3ccc(C)n3)cc2O)n1,u,18%,5%,0%,-1%,0%,-14%,u
C[C@]12C/C(=C/O)C(=O)C[C@@H]1CC[C@@H]1[C@@H]2CC[C@@]2(C)[C@H]1CC[C@]2(C)O,x,-7%,x,x,x,x,x,x
O[C@@H]1CCCN2CCc3c([nH]c4ccccc34)[C@H]12,x,-12%,0%,x,x,u,x,x
SMILES,Tb PFK inh-1,GLS inh,PGK inhibitor,B2AR arrestin,BCR signal inh,Pin1 inhibitor,TbPFK ATP,Tb PFK inh-2
N=c1n(CCO)c2ccccc2n1CCOc1ccccc1,24µM*,-10%,-4%,0%,0%,1%,13µM*,21µM*
Fc1ccc(NC(=S)Nc2ccccc2N2CCOCC2)cc1Cl,u,2%,i,0%,u,-1%,5%,4%
COc1ccc(OC)c(CN2CCC(CNC(=O)Nc3cccc(Cl)c3)CC2)c1,u,3%,-7%,0%,u,-6%,u,u
O=C(c1cccs1)c1cn(Cc2ccccc2Cl)c2ccccc12,0%,-1%,-5%,0%,9%,6%,x,x
Cc1ccc(Cl)cc1N1CCN(CCN)CC1,0%,26%,-3%,-1%,u,-3%,x,x
Cc1nnc(SCc2ccc(Cl)c(Cl)c2)s1,24µM*,16%,15%,0%,4%,-2%,11µM*,13µM*
COc1ccc2nc(NC(=O)c3nc(S(=O)(=O)Cc4cccc(C)c4)ncc3Cl)sc2c1,x,0%,-6%,x,x,u,x,x
CCC(=O)N1N=C(c2c(O)n(C)c(=O)n(C)c2=O)CC1c1ccccc1 (configuration not stated),-4%,10%,8%,-1%,u,5%,x,x
CCN(CC)C(=O)c1ccc(NC(=O)CCn2nc(-c3ccc(Cl)cc3)c3ccccc3c2=O)cc1,x,-1%,-8%,x,x,7%,x,x
COc1ccc(OC)c(CN2CCCC(C(=O)c3sccc3C)C2)c1 (configuration not stated),-3%,4%,-8%,0%,-1%,4%,x,x
CC(C)c1ccc(/C=C/C(=O)CCC(=O)O)cc1,0%,1%,-2%,0%,u,-10%,x,x
Cc1cccc(C)c1NC(=S)Nc1ccc(Cl)c(Cl)c1,21µM*,3%,-5%,0%,4%,-1%,u,-14%
O=[N+]([O-])c1ccc(Cc2ccccn2)cc1,u,1%,0%,0%,-1%,-4%,u,u
Cc1cc(NS(=O)(=O)c2ccc(NC(=O)Cc3ccc(Cl)c(Cl)c3)cc2)no1,1.2µM*,3%,-3%,0%,-3%,-4%,0.43µM*,0.76µM*
CC(=O)Nc1ccc(NC(=O)Cn2nc([N+](=O)[O-])c(Br)c2C)cc1,12µM*,-10%,-4%,0%,-17%,-3%,19µM*,30µM*
